Not all results are given here.
aSyn 5UTR act = Activators via SNCA 5'UTR binding, MLPCN | activity score, % (tested at 7.5 µM), hits read low | AID 1814, 2009 | alpha-synuclein 5'UTR reporter, activators screen | hit rate 7.1% among 300,000; in the data active = activity score below about -60%
Numbers stand for hits; n = inactive.

SMILES	aSyn 5UTR act
CCSc1nnc(NC(=O)NC2CCCCC2)s1	-64
O=C(CN1C(=O)CCC1=O)Nc1nc(-c2nc3ccccc3s2)cs1	-114
Cn1cc(Br)c(C(=O)N/N=C/c2cc3c(cc2Cl)OCO3)n1	-140
Cc1ccc2nc(-c3ccc(N4C(=NC(=O)CCC(=O)O)SC5CS(=O)(=O)CC54)cc3)sc2c1 (stereo not drawn)	-92
c1ccc(OCCOc2cccc3cccnc23)cc1	-94
Cc1cnc(C(=O)Nc2ccc(F)cc2)cn1	-101
COc1cccc(N/C(C)=C/C(=O)c2ccc(Br)cc2)c1	-172.0
CCOc1ccc(NC(=O)CCC(=O)NNC(=O)COc2ccc(C)cc2Br)cc1	-76.9
O=C(NCCOc1ccccc1)c1cncc(Br)c1	-92
O=C(NNC(=O)c1ccc(F)cc1F)c1ccc2c(c1)OCO2	-90
Brc1ccc(-c2nc(-c3ccccn3)no2)o1	n
O=c1c2ccccc2nnn1CSc1ccccc1F	-98
Cc1ccc(/C=N/n2cc(-c3ccccc3)[nH]c2=S)s1	-169.4
O=C(NCCc1ccccc1F)c1cccc2cccnc12	-147
Brc1ccc(-c2csc(/N=C/N3CCCC3)n2)cc1	-94
CCN1C(=O)/C(=C2/C=Cc3ccccc3N2C)OC1=S	-200.4
Cc1ccccc1C(=O)Nc1cccc(-c2ccc(N3CCOCC3)nn2)c1	-65
CCN(CC1CCCO1)C(=O)c1cc(COc2cc(C)c(Cl)c(C)c2)on1 (stereo not drawn)	-129.0
COc1cccc(-c2nnc3sc(-c4ccccc4)nn23)c1	-69
O=C(Nc1ccc(S(=O)(=O)NCc2ccco2)cc1)c1ccc2ccccc2n1	-65.7
COc1cccc(C(=O)COc2ccc3c(C)cc(=O)oc3c2)c1	-106
N#Cc1c(N2CCSCC2)nsc1-c1ccccc1Cl	-63
COc1c(C)cccc1C(=O)Nc1ccc(N2CCN(S(C)(=O)=O)CC2)cc1	-146
Cc1ccc(/C(N)=N/OC(=O)c2ccc3ccccc3c2)cc1	-123.9
O=C(Nc1ccc(N2CCCCCC2)cc1)c1ccccc1Cl	-252
SMILES	aSyn 5UTR act
COc1ccc2nc(C)cc(N/N=C/c3cccc(OC)c3O)c2c1	n
CCc1nonc1NC(=O)c1oc2cc(C)c(C)cc2c1C	-126.8
CC(C)c1nnc(NC(=O)c2ccc3ccccc3c2)s1	-64.4
Cc1cccc(-c2cc3nc4c(c(N5CCOCC5)n3n2)CCCC4)c1	-113.8
CC(O)CNCCCCOc1ccc(OCc2ccccc2)cc1 (stereo not drawn)	-93
COc1ccc(CCN2CCCC(CN(C)C(=O)c3ccoc3)C2)cc1 (stereo not drawn)	-109
Nc1n[nH]c(N)c1N=Nc1ccc(Cl)cc1Cl	-74
C/C(=N/NC(=O)c1ccncc1)c1ccc(NC(=O)c2ccc(Cl)cc2Cl)cc1	-185
S=C(N/N=C/c1ccc(Br)cc1)N1CCCCC1	-195
Cc1ccc(-c2nn(-c3ccccc3)cc2C(=O)Nc2ccc(C)c(S(=O)(=O)N3CCOCC3)c2)cc1	-110
CC1CN(c2ccc([N+](=O)[O-])c(NCCOc3ccc(Cl)cc3)c2)CC(C)N1 (stereo not drawn)	n
Cc1ccc(NC(=O)C(=O)N2CCCC2)cc1Cl	-107
Cc1nc(NC(=O)CCc2ccccc2)sc1C	-86
COC(=O)c1sccc1NC(=O)c1ccc(Br)s1	-66.9
N#CC(C#N)=c1ccc2c(c1)NC1(CCCCC1)N=2	-337.2
COc1ccc(OC)c(NS(=O)(=O)c2ccc(N3CCCC3=O)cc2)c1	n
CC(C)Oc1ccc(/C=N/NC(N)=S)cc1	-115.6
Cc1csc(NC(=O)c2oc3ccccc3c2C)n1	-68
O=C(Nc1ccccc1)N1CC=C(c2ccc(F)cc2)CC1	-167
O=C(Nc1nc2ccc([N+](=O)[O-])cc2s1)C1CCCO1 (stereo not drawn)	-153
Cc1ccc(NC(=O)N2CCCC2)cc1Cl	-73
Cc1cc(C)nc(NC(=O)c2c(F)c(F)c(F)c(C(=O)Nc3cc(C)cc(C)n3)c2F)c1	-70
CC(C)c1cc(C(=O)Nc2cc(Br)ccc2O)no1	-291
COc1ccc(C(=O)OCCc2ccc(O)cc2)cc1	-179
C/C(=N\Nc1ccccn1)c1ccc(N2CCOCC2)cc1	-155.9
SMILES	aSyn 5UTR act
Cc1[nH]c2ccccc2c1/C=N/NC(=O)c1cccc([N+](=O)[O-])c1	-65
O=C(Cc1csc(NC(=O)Nc2ccc(Cl)cc2)n1)NC1CCCC1	-91.4
COc1ccnc(Oc2ccc3ccccc3c2)c1C#N	-74
CCSc1nnc(NC(=O)c2cccs2)s1	-138
C/C(Cc1ccccc1)=N\NC(=O)c1ccccn1	-66.7
CCCCC(=O)NC(c1cccs1)c1cc(Cl)c2cccnc2c1O (stereo not drawn)	n
CC(C)(C)c1ccc(NC(=O)c2ccccc2)c([N+](=O)[O-])c1	-100
Cc1ccc(/C(N)=N/OC(=O)CSc2ccccc2)cc1	-185.3
Brc1ccccc1OCCOc1cccc2cccnc12	-72
Oc1ccc(Nc2ncnc3c2oc2ccccc23)cc1	-116
CC(C)c1ccc(NC(=O)C(=O)C2C(=O)Nc3ccccc32)cc1 (stereo not drawn)	-101
O=C(Nc1ccc(N2CCCC2)cc1)c1ccc(Cl)cc1Cl	-88
CC(=O)Nc1ccccc1C(=O)C(=O)Nc1ccccc1	-96
Cc1ccc(/C=C/C(=O)c2c(C)nc3ccccn23)cc1	-89.7
COc1ccccc1NC(=O)COc1ccc(CO)cc1Cl	-151
O=C(CSc1nnc(C2CCCCC2)o1)Nc1ccccc1Cl	-138
CN(C)/C=C/C(=O)c1cnc(-c2ccccc2)s1	-116.1
COc1ccc(C(=O)Nc2ccccc2C(=O)Nc2ccccc2C(=O)O)cc1	-98
CC1CCN(c2ncnc3c2cnn3-c2ccccc2)CC1	-119
CCCOC(=O)c1ccc(-c2ccc(C=O)o2)cc1	-96.8
Cc1c(N/N=C(\C#N)C(=O)c2ccc(Cl)cc2)c(=O)n(-c2ccccc2)n1C	n
CC(C)Nc1ccc(Nc2ccnc3cc4ccccc4cc23)cc1	n
COCC1CCN(Cc2nc(-c3ccc4c(c3)OCO4)no2)C1 (stereo not drawn)	-114
COc1ccc(-c2nn(-c3ccccc3)cc2CO)cc1	-86.2
CCC(=O)Nc1ccc(NC(=O)c2cc3ccccc3o2)c(OC)c1	-134
SMILES	aSyn 5UTR act
COC(=O)c1ccc(S(=O)(=O)N2CCc3ccccc32)cc1	-96
O=C1OC(c2ccccc2)=C/C1=C\N1CCOCC1	-67
O=C(Oc1ccc2ccc(OC(=O)N3CCCCCC3)cc2c1)N1CCCCCC1	-81
Cc1ccc2[nH]c3c(NCc4ccco4)ncnc3c2c1	-203.0
COc1ccc(Nc2nc(C)cc(C)n2)cc1Cl	-114
Cc1c(O)ccc(/C=N/Nc2nc(-c3cccnc3)nc3ccccc23)c1O	-77
CC(=O)c1ccc(NC(=S)NCCc2ccc(S(N)(=O)=O)cc2)cc1	-80
CC(C)CC(=O)Nc1ccc2c(c1)oc1ccccc12	-227
CC(C)(C)Nc1ncnc2c1cnn2-c1ccccc1	-104.0
Fc1ccc2nc(Nc3nc4c(F)cc(F)cc4s3)sc2c1	-211.4
CCCCCN=C(C)c1c(O)c2ccccc2oc1=O	-212
CC(=O)Nc1cccc(C(=O)/C=C/c2ccc(C)cc2)c1	-123
c1coc(-c2nc(-c3ccncc3)no2)c1	-122
C/C(CC(=O)Nc1ccccn1)=N\NC(=O)c1ccc2ccccc2c1	-64.4
Cc1nc2ccc(C(=O)OCc3ccccc3Br)cc2nc1C	-166.3
Cc1ccc(NC(=O)/C=C/c2ccc3c(c2)OCO3)nc1	-109
COc1cc(/C=C2\SC(=S)N(Nc3ccccc3)C2=O)ccc1O	-145.2
CN1CCN(C(=O)/C=C/c2ccc([N+](=O)[O-])o2)CC1	-83
O=C(Nc1ccc2oc(=O)ccc2c1)c1ccc2ccccc2c1	-66.9
CC1CCCN(C(=O)COC(=O)c2n[nH]c3ccccc23)C1 (stereo not drawn)	-140
Cc1cc2nc(-c3ccc(SCc4ccc(C#N)cc4)nc3)[nH]c2cc1C	-104.6
CC(C)c1ccc(NC(=S)NCc2cccs2)cc1	-86
CCOc1ccc(NC(=O)c2csc3c2CCCC3)cc1	-204
C=CCNC(=O)c1ccc(CN(c2ccc(OCC)cc2)S(=O)(=O)c2ccc(C)cc2)cc1	-92.9
CC1(C)NC(=O)N(CCCOc2ccc3c(c2)CCC3)C1=O	-76.7

Source: PubChem
